Screens as filed in PubChem BioAssay.
Shown are actives, neighbours in structure and some others; about 2.9% of the full set was active somewhere.
ATXN viability: viability counter-screen for ATXN expression inhibitors | S2 cells (HEK-293 line with an ATXN2-luciferase reporter) viability, CellTiter-Fluor protease fluorescence, 24 h | Potency, µM (series often up to 56.7 µM), actives largely listed as cytotoxic | 400,000 tested, 0.49% active; also: nearly all actives have a fitted effect of over 40% in size
Nrf2 block: inhibitors of Nrf2 signaling | A549 ARE-Fluc reporter, luciferase luminescence, 18-24 h | Potency, µM (titrated, usually from 46 µM), actives largely listed as inhibitors | 360,000 tested, 2.1% active | AID 504444; also: nearly all actives have a fitted effect of over 60% in size
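Nrf2 function is reported as luminescence of an ARE-controlled luciferase in A549 cells. Compounds were tested at several concentrations, and a CellTiter-Fluor read on the same wells flagged cytotoxicity.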
ATXN2 expr inh: reduces ATXN2 reporter expression in HEK-293 cells | HEK-293 ATXN2-luciferase reporter, luminescence, 24 h | Potency, µM (series often up to 57 µM), hits mostly inhibitors | 360,000 tested, 0.72% active; also: nearly all actives have a fitted effect of over 55% in size
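ATXN2-luciferase reporter cells (luciferase flanked by upstream and downstream ATXN2 gene portions) were treated 24 h at 37 °C with compounds at up to 57 uM. SteadyGlo luminescence gave expression; GF-AFC fluorescence gave viability.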
A549 viability: kills or reduces viability of A549 cells in Nrf2 counter-screen; A549 ARE-Fluc cells, CellTiter-Fluor viability, 18-24 h; Potency, µM (doses to about 46 µM), most hits filed as inhibitors; 390,000 tested, 0.16% active
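A549 ARE-Fluc cells in 5% FBS OPTI-MEM, 5000 cells/well, rested 2 h then exposed to compounds in concentration-response for 18-24 h at 37 °C. Viability by CellTiter-Fluor fluorescence (Ex 405/Em 525) after 30 min; luciferase luminescence (BugLite, 15 min, RT) read afterwards.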
Nrf2 ARE act: activators of Nrf2 (ARE) signaling; AREc32 ARE-luciferase reporter (MCF7-derived line), luminescence, 24 h; Potency, µM (highest dose often 46.1 µM), most hits filed as activators; 410,000 tested, 0.31% active; AID 624171; also: nearly all actives have a fitted effect of over 65% in size
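Steps: seed AREc32_Fluc cells (1000/well, 5% FBS OPTI-MEM); incubate overnight at 37 deg C; add 23 nL compound; incubate 24 hr; add Steady-Glo; hold 30 min RT; read luminescence.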
Numbers stand for hits; 0 = inactive; ? = inconclusive; - = no result given. Calls follow the shape of the dose curve; as a rule, active = well fitted curve in the direction sought with a large enough effect; inconclusive = small, poorly fitted or top-dose-only effect, or another doubt; inactive = no such curve, though single readings can be large; an effect the other way counts as inactive or inconclusive.

SMILES	ATXN viability	Nrf2 block	ATXN2 expr inh	A549 viability	Nrf2 ARE act
Cc1occc1C(=O)N(C)Cc1nc(-c2ccc(Cl)cc2)no1	0	21µM	0	?	0
Cc1cccc(C(=O)Nc2cccc(OCc3cc(=O)n4cccc(C)c4n3)c2)c1	-	-	-	0	0
Cc1ccc(N2CCN(c3c(CN4CCCC4)c(=O)oc4ccccc34)CC2)c(C)c1	0	0	0	0	0
Cc1cc(C)n(-c2cccc(C(=O)NCC3Cc4cc(Cl)cc(-c5cnccn5)c4O3)c2)n1 (configuration not stated)	0	-	-	-	-
O=C(Nc1ccccc1Cl)c1cc2ccccc2o/c1=N\O	?	?	0	0	1.26µM
O=C(c1ccc(Cl)cc1)C1CCN(C(=O)NC2CCCCC2)CC1	0	18µM	?	0	0
COCCCN1C(=O)c2[nH]nc(-c3ccccc3O)c2C1c1ccc(OCc2ccccc2)cc1 (configuration not stated)	-	25.9µM	-	?	0
Cn1c(CSCc2ccc(F)cc2)nnc1SCC(=O)Nc1nccs1	0	18µM	0	?	0
CCCCN1C(=O)c2[nH]nc(-c3ccccc3O)c2C1c1ccc(OCc2ccccc2)cc1 (configuration not stated)	-	14.6µM	-	?	0
Cn1c(CO)c(-c2ccccc2)c2cc([N+](=O)[O-])ccc21	0	?	?	0	0
O=S(=O)(c1ccccc1Cl)N1CCN(c2nc(-c3cccs3)nc3ccccc23)CC1	-	0	-	0	-
CCCc1sc(N/N=C/c2ccccn2)nc1-c1ccc(F)cc1	15.8µM	?	3.98µM	?	0
O=C(Nc1ccn(CCCN2CCN(Cc3cccc4ccccc34)CC2)c(=O)n1)OCc1ccccc1	-	-	28µM	-	0
CC(CC(C#N)(c1ccccc1)C(C)C)N(C)C (configuration not stated)	0	-	0	-	-
Cc1c(C(C)C)c(=O)n(-c2ccc(S(=O)(=O)NCc3ccccc3)cc2)n1C	?	7.3µM	0	0	0
CCN(c1ccccc1)C(CNS(=O)(=O)c1ccccc1)c1ccccc1 (configuration not stated)	?	23µM	?	0	0
CCCCC(=O)NC(c1ccccc1)c1ccc2cccnc2c1O (configuration not stated)	0	?	?	0	0
CCOC(=O)C1CCC(CN(Cc2ccc(Cl)cc2)S(=O)(=O)c2cccc(Cl)c2C)CC1 (configuration not stated)	0	-	0	0	0
COc1cccc(S(=O)(=O)Nc2ccc(C(=O)Nc3ccncc3)cc2)c1	0	?	0	0	0
CCOCCCNC(=O)c1cc(Sc2ccc(C)cc2)nc2ccccc12	0	23.1µM	0	0	0
Cc1ccc(C)c(CN2C[C@H](Sc3nc4ccccc4[nH]3)C[C@H]2C(=O)N2CCCN(C)CC2)c1	0	-	-	-	-
c1coc(-c2nc3ccccc3nc2-c2ccco2)c1	?	0	0	0	10µM
CCOc1ccccc1NC(=O)C(NS(=O)(=O)c1cccc2nsnc12)c1ccccc1 (configuration not stated)	-	-	-	0	0
COc1ccc(S(=O)(=O)N2CCC(C(=O)Nc3ccc4c(c3)OCCO4)CC2)cc1OC	0	21µM	0	0	0
Cc1ccc(CNc2nc(CN3CCSCC3)nc3ccccc23)o1	0	-	-	-	-
O=C(c1ccc(CSc2nc3ccncc3n2Cc2cccc(F)c2)cc1)N1CCCCCC1	0	?	0	0	0
CCc1noc(C)c1C(=O)N1CCOc2ccc(CN3CCN(c4ccccn4)CC3)cc2C1	0	-	-	-	-
O=C(CSc1ncnc2ccccc12)Nc1cccc(S(=O)(=O)N2CCOCC2)c1	0	16µM	0	0	0
CCN(CC)c1ccc(C(=O)N2CCC(c3ccncc3)CC2)cc1	0	-	0	0	0
COCc1nnc(NC(=O)c2ccc(S(=O)(=O)N(C)c3ccccc3)cc2)o1	0	?	?	0	0
